Measured values taken from PubChem BioAssay (NCI).
Compounds without any hit were thinned out: in the full panel of roughly 83,000, 20% have a hit.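 96-well plates, one dose, 48 hours. Percent growth reported; active if below 10.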 A number with no mark means an inactive call. Activity calls are given as the source filed them.

Tests used:
Assay in all cases: NCI-60 one-dose screen, 48 h (100 = growth as untreated, 0 = no growth, -100 = all killed)
[1] = test system: SK-MEL-2 melanoma; settings: 10 µM unless noted
[2] = test system: EKVX NSCLC; settings: 10 µM unless noted
[3] = test system: SN12C renal; settings: 10 µM unless noted
[4] = test system: UO-31 renal; settings: 10 µM unless noted
[5] = test system: TK-10 renal; settings: 10 µM unless noted
[6] = test system: ACHN renal; settings: 10 µM unless noted
[7] = test system: CAKI-1 renal; settings: 10 µM unless noted
[8] = test system: A498 renal; settings: 10 µM
[9] = test system: HL-60(TB) leukemia; settings: 10 µM unless noted
[10] = test system: CCRF-CEM leukemia; settings: 10 µM unless noted
[11] = test system: MOLT-4 leukemia; settings: 10 µM unless noted
[12] = test system: SR leukemia; settings: 10 µM unless noted
[13] = test system: RPMI-8226 leukemia; settings: 10 µM unless noted
[14] = test system: OVCAR-8 ovarian; settings: 10 µM unless noted
[15] = test system: OVCAR-5 ovarian; settings: 10 µM unless noted
[16] = test system: OVCAR-4 ovarian; settings: 10 µM unless noted
[17] = test system: SK-OV-3 ovarian; settings: 10 µM unless noted
[18] = test system: OVCAR-3 ovarian; settings: 10 µM unless noted
[19] = test system: HS 578T breast; settings: 10 µM unless noted
[20] = test system: IGROV1 ovarian; settings: 10 µM unless noted

Row | SMILES | growth [1] | growth [2] | growth [3] | growth [4] | growth [5] | growth [6] | growth [7] | growth [8] | growth [9] | growth [10] | growth [11] | growth [12] | growth [13] | growth [14] | growth [15] | growth [16] | growth [17] | growth [18] | growth [19] | growth [20]
1 | Cc1c(C)c([N+](=O)[O-])c(C)c(C)c1[N+](=O)[O-] | 90.8% | 98.7% | 111% | 106% | 107% | 106% | 91.3% | 94.3% | 109% | 99.1% | 100% | 93% | 106% | 95.7% | 93.8% | 98.2% | 117% | 118% | 118% | –
2 | O=C1NC(=O)C(=Cc2cccn2CCCCCn2c3ccccc3c(=O)c3ccccc32)C(=O)N1 | 107% | 105% | 106% | 79.4% | 101% | 105% | 103% | 104% | 92.2% | 100% | 93.3% | 86.7% | 92% | 102% | – | 99.8% | 108% | 105% | 106% | 99.4%
3 | Nc1nnnc2nc[nH]c12 | -16.8% (active) | 8.89% (active) | 10.9% | 3.57% (active) | 33.3% | 2.18% (active) | -11.1% (active) | 12.7% | -4.59% (active) | 0.72% (active) | 8.9% (active) | 5.26% (active) | -11.4% (active) | 11.5% | -3.28% (active) | – | -1.85% (active) | 27.6% | 8.71% (active) | 8.3% (active)
4 | COc1ccc(/C=C\c2cc(OC)c(OC)c(OC)c2)cc1OCC(=O)Nc1nc2ccc(F)cc2s1 | 68.8% | 57.7% | 42.4% | 0.455% (active) | 17.5% | 25% | 16.9% | 29.5% | 33.7% | 40.4% | 12.5% | 13.8% | 48.3% | – | 92.4% | 51.1% | 61.2% | 48.2% | 33.8% | 17%
5 | ClCCN(CCCl)c1ccc(-n2cnc3c(Cl)ncnc32)cc1 | 69% | 28.7% | 47.8% | -85.9% (active) | 84.7% | -82.1% (active) | -88.2% (active) | 95.2% | -9.68% (active) | 13.1% | 7.06% (active) | -29.2% (active) | 59.6% | 35.1% | – | – | 90.5% | -35.4% (active) | 49.5% | -84.5% (active)
6 | CC1=C2[C@@H](CC1)[C@]1(C)O[C@@](C(C)C)(C[C@H]1O)[C@H]2OC(=O)C1CC1c1ccccc1 (stereo partly specified) | 87.7% | 88% | 91.7% | 74.7% | 104% | 84.2% | 79.5% | 72.7% | 80.5% | 74.9% | 63.4% | 92.4% | 58.2% | 71.8% | – | 91.8% | 90.6% | 100% | 95.5% | 96.2%
7 | COc1ccc2c(c1)c(C1(O)CC(CSC#N)OC1=O)cn2C(=O)c1ccc(Cl)cc1 (stereo unspecified) | 80% | 89.6% | 94% | 78.5% | 103% | 94.5% | 82.9% | 153% | 94.6% | 82% | 93.2% | 84.8% | 91.9% | 98.8% | 99.4% | 101% | 109% | 108% | 101% | 77.2%
8 | Clc1cccc(N2COOC3(OOC2)C2CC4CC(C2)CC3C4)c1 | 98.3% | 94.2% | 76% | -89.6% (active) | 40.9% | 62.1% | 76.4% | 110% | 20.2% | -32.7% (active) | 77.8% | 37.7% | 53.8% | 58.1% | 84.3% | – | 98.1% | 19.2% | 88.6% | -54.4% (active)
9 | C=CC1=C[C@@H]2[C@@H]3O[C@]4(CC[C@H](O4)[C@@H](C)C[C@@H](O)C3=O)C[C@H](O)C3=NCC[C@@]32CC1 | -45.1% (active) | -29.1% (active) | -15% (active) | -38.8% (active) | -21% (active) | -64.8% (active) | -11.4% (active) | -82.6% (active) | -5.3% (active) | 4.16% (active) | 0.671% (active) | 2.4% (active) | -15.9% (active) | -12.3% (active) | – | -38.8% (active) | -4.99% (active) | -30.7% (active) | -29.6% (active) | -28.4% (active)
10 | CC(C)=CCc1c(O)c(C(=O)CC(C)C)c(O)c2c(-c3ccccc3)cc(=O)oc12 | 40.5% | 36.7% | 33.7% | 44.9% | 56.8% | 59.4% | 52.4% | 32.6% | 27.5% | 23.6% | 38.5% | 41.5% | 8.71% (active) | 47.6% | – | – | – | 33.9% | 47% | 62.9%
11 | [Cl][Hg][n]1c(-c2ccco2)nc2ccccc21 | 93.5% | 111% | 94.8% | 103% | 124% | 96.6% | 107% | 114% | 95.5% | 89.9% | 88.3% | 64.2% | 92.7% | 106% | 117% | 100% | 119% | – | 93.9% | 90.5%
12 | CC(C)(C)C(=O)OCOP(=O)(OCOC(=O)C(C)(C)C)C1CCCN(O)C1=O (stereo unspecified) | 24.9% | 19.7% | 2.67% (active) | 5.91% (active) | 2.8% (active) | 8.69% (active) | 5.9% (active) | -24.3% (active) | -21% (active) | 9.89% (active) | 3.92% (active) | 13.7% | -18% (active) | 5.69% (active) | – | 11.2% | 12.2% | 4.08% (active) | -8.85% (active) | -4.01% (active)
13 | CC(=O)O[C@H]1C(=O)[C@@]2(C)[C@H]([C@H](OC(=O)c3ccccc3)[C@]3(O)C[C@H](OC(=O)[C@H](OC(=O)OCC4COC(C)(C)O4)[C@@H](NC(=O)c4ccccc4)c4ccccc4)C(C)=C1C3(C)C)[C@]1(OC(C)=O)CO[C@@H]1C[C@@H]2O (stereo partly specified) | 54.2% | 70.8% | 51.7% | 71.3% | 79.6% | 66.5% | 37.5% | 47.1% | 12.8% | 31.3% | 35.8% | 35.7% | 13% | – | 20.8% | 79% | 48.5% | 15% | 30.5% | 35.3%
14 | C1CCC2(CC1)OOCNCOO2 | 102% | 99% | 110% | 93.6% | 91.3% | 110% | 93.1% | 97.4% | 71.7% | 99.5% | 77.9% | 62.8% | 102% | 101% | 109% | – | 105% | 103% | 115% | 104%
15 | O=C1NC(=O)C(=Cc2cn(C(=O)c3ccccc3)c3ccccc23)C(=O)N1 | 96.5% | 97.5% | 91.9% | 64.2% | 138% | 93.5% | 92.8% | 115% | 108% | 104% | 88.3% | 90.5% | 114% | 92.3% | 94.7% | – | 91.5% | 108% | 103% | –
16 | CCCCCCCC(=O)OCC(=O)[C@]1(O)Cc2c(O)c3c(c(O)c2[C@@H](OC2CC(N)C(O)C(C)O2)C1)C(=O)c1c(OC)cccc1C3=O (stereo partly specified) | -48.3% (active) | -57.9% (active) | -69.4% (active) | -83.2% (active) | -44.5% (active) | -82.9% (active) | -47.9% (active) | -87.6% (active) | -92.4% (active) | -90.3% (active) | -93.1% (active) | -67.1% (active) | -73.6% (active) | -95% (active) | -73.9% (active) | – | -58.5% (active) | -100% (active) | -59.3% (active) | -66.8% (active)
